# mHTT CaM bind: mutant huntingtin-calmodulin interaction inhibitors – biochemical, AlphaScreen, primary screen. P42858. AID 1671202, 2021. inhibition, % at 15 µM. AlphaScreen His-mHTT/GST-CaM binding, luminescence. 190,000 tested, 3.6% active
# Target sequence (P42858 whole entry, looked up, change not shown): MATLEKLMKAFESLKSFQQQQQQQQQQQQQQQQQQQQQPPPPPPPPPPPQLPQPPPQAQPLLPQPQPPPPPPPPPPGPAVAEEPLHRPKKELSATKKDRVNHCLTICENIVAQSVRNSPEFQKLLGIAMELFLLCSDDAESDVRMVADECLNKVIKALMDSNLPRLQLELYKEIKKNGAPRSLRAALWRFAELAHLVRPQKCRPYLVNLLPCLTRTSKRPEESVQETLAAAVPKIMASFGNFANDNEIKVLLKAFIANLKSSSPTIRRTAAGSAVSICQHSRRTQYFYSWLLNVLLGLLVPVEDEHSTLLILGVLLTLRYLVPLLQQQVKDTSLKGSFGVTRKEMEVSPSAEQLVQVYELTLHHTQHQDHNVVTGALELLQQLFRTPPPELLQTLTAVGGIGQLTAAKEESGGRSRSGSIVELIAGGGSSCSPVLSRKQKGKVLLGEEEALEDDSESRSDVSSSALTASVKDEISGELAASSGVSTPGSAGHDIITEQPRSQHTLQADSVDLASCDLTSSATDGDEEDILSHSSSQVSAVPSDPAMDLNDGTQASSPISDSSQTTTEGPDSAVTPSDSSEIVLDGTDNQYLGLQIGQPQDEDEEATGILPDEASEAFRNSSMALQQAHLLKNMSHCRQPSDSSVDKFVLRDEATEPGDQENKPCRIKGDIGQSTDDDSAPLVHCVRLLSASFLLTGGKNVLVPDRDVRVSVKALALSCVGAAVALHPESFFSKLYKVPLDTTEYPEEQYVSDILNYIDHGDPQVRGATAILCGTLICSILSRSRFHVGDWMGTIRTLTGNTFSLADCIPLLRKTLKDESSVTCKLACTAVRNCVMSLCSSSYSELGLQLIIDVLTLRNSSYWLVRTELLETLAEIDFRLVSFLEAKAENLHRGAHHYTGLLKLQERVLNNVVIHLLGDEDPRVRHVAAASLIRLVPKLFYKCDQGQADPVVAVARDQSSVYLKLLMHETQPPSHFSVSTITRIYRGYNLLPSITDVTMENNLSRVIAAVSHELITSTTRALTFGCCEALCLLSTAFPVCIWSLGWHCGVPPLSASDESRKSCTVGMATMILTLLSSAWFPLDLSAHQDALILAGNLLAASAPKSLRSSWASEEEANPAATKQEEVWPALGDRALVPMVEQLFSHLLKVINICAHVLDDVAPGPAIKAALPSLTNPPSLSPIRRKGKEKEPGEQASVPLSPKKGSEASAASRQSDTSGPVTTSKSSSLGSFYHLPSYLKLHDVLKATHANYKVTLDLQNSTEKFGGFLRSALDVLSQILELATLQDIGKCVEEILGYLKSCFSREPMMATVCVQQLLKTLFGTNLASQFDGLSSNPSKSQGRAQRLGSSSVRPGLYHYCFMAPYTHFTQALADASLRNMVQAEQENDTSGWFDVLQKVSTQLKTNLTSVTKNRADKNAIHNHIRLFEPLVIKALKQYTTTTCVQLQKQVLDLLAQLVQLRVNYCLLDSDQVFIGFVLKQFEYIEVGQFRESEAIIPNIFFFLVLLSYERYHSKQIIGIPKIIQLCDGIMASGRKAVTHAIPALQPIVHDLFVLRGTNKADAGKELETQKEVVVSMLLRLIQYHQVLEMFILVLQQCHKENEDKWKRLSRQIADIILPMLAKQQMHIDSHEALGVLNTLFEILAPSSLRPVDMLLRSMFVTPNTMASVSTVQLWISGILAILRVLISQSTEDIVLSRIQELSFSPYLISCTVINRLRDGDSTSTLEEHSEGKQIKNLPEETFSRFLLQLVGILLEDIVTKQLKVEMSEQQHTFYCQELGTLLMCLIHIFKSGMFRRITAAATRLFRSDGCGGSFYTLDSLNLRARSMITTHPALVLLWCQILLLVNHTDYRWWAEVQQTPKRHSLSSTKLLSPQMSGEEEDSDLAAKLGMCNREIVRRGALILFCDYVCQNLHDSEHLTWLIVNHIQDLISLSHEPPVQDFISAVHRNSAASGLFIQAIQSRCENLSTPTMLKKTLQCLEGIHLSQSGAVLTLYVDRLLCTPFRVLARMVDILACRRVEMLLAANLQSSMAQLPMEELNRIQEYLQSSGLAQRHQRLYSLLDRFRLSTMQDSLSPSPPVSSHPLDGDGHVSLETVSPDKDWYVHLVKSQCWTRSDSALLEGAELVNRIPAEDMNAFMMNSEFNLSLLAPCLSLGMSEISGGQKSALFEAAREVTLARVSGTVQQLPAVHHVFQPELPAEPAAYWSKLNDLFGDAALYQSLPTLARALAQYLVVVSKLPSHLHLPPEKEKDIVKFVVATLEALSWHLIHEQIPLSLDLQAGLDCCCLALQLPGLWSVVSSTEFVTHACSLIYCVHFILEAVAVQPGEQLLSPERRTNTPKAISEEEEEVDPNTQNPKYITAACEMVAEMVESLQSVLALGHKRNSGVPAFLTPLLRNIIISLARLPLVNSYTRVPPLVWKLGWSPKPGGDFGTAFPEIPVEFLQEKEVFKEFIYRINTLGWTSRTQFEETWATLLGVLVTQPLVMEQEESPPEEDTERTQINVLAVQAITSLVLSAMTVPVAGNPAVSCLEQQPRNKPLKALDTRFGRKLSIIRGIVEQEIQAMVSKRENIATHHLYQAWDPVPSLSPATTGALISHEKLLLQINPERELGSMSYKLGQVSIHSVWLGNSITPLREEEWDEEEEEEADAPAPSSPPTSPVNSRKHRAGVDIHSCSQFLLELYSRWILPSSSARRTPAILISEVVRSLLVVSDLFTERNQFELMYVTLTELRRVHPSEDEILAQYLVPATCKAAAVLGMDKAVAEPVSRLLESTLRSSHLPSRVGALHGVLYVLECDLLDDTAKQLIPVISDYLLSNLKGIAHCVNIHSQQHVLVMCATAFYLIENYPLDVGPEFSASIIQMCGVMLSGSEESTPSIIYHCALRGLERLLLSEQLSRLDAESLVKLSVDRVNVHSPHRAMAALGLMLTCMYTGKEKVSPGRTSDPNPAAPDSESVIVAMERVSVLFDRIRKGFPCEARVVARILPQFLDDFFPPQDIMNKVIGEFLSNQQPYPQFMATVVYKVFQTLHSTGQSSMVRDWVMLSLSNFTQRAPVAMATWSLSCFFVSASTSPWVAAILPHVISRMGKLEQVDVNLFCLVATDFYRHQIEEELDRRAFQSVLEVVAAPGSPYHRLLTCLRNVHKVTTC
# Pf apPOL block: Pf-apPOL inhibitors, biochemical, fluorescence; Plasmodium falciparum apicoplast DNA polymerase (apPOL); Recombinant Pf-apPOL, molecular beacon fluorescence, 1.5 h; inhibition, % at 10 µM; 210,000 tested, 0.25% active
# Hits are given with their value; 0 = inactive; - = not tested or not shown. Most compounds without a hit are left out; they make up all but 3.6% or so of the library. No stated cut-off is given here; in the data, active means inhibition above about 50%; inactive means the rest.
SMILES,mHTT CaM bind,Pf apPOL block
COC(CNC(=O)c1ccc(N2CCCCCC2)c([N+](=O)[O-])c1)OC,0,0
CC(Oc1ccccc1F)C(=O)NCCOc1ccc(-c2ccccn2)nn1 (centres undefined),100,0
Cc1ccc(C(=O)Nc2ccc(-c3nc4ccccc4o3)c(O)c2)cc1[N+](=O)[O-],0,0
O=C(Nc1c2c(nn1-c1ccc(Cl)cc1)CSC2)c1cccs1,50,0
O=C(NC1CC1)c1csc(COc2ccc(Cl)cc2)n1,0,0
O=C(NCCN1CCCC1)C1CCCN(c2ncnc3c2nc2n3CCCCC2)C1 (centres undefined),0,0
O=C(c1ccc(C(F)(F)F)cc1)N1CCc2nc(-c3ccc(Cl)cc3)ncc2C1,0,0
CC(C)(C)C(=O)N1CCCC1c1nc2cc(-c3ccccc3)ccc2o1 (centres undefined),0,0
COc1ccccc1C1N(c2cc(Cl)ccc2OC)C(=O)C2CCCN21 (centres undefined),0,0
Cc1ccc(C(=O)N2CCC(CCNS(=O)(=O)c3c(C)cc(C)cc3C)CC2)cc1,0,0
CC(=O)c1c(C(C)=O)c(C)n(-c2cc(C)c(C)cc2N)c1C,0,0
Cc1ccc(-c2cc(C(=O)N3CCCCC3C(=O)NCC3CC3)no2)cc1 (centres undefined),0,0
COc1cccc(-c2noc(C3CCCN3C(=O)Nc3ccc(F)c(Cl)c3)n2)c1 (centres undefined),57.9,0
O=C(NC1CCCC1)c1ccc(Cn2nnc3ccccc3c2=O)cc1,0,0
COc1cc(/C=C2/SC(=Nc3ccc(O)cc3)NC2=O)ccc1O,0,0
O=C(O)C1Cc2c([nH]c3ccccc23)C(c2cc(Br)ccc2O)N1 (centres undefined),56.7,0
O=C(Nc1cc(Cl)cc(Cl)c1)c1ccc(F)c(S(=O)(=O)NCc2ccc(F)cc2)c1,53,0
COC(=O)c1ccc(Oc2c(C)oc3c4c(ccc3c2=O)OCN(Cc2ccccn2)C4)cc1,100,0
O=c1[nH]c(-c2ccc(Br)cc2)cn1-c1ccc(Cl)cc1,63.0,0
COc1ccc(N2COc3ccc4c(c3C2)OC(=Cc2ccc(OC)c(OC)c2OC)C4=O)cc1,81,0
COc1nccc(N2CCC(CC(=O)N3CCN(c4ccccc4F)CC3)CC2)n1,0,0
CSc1ccccc1NC(=O)C(c1ccccc1)n1cccc1 (centres undefined),60.1,0
O=C(c1ccccc1)N1CCC(n2c(-c3ccco3)nc3cccnc32)C1 (centres undefined),0,0
Cc1cc(C)n(CCNC(=O)c2cc(-c3ccco3)on2)n1,0,0
O=C1CSC(c2cccc(Br)c2)N1c1ccc(F)cc1Cl (centres undefined),0,0
SMILES,mHTT CaM bind,Pf apPOL block
Cc1ccc(-c2csc3c(=O)n(CC(=O)Nc4cc(C)ccc4C)cnc23)cc1,0,0
CCc1ccccc1N(CC(=O)Nc1ccccc1C(=O)NC(C)C)S(C)(=O)=O,0,0
COc1cc(OC)c2ccc(=O)oc2c1C(CC(=O)N1CCCC1)c1ccc2c(c1)OCO2 (centres undefined),0,0
COc1ccccc1C1CC(c2ccc(Cl)c(Cl)c2)Nc2nc(N)nn21 (centres undefined),99,0
Brc1ccc(C=Nc2c(-c3ccco3)nc3ccccn23)cc1,0,0
Oc1c(Cl)cc(Cl)cc1C=Nc1cccc2cccnc12,55,0
CC(C)c1cc(C2CCCN2C(=O)c2cc(-c3ccccc3F)no2)on1 (centres undefined),0,0
COCCNC(=O)c1ccc2c(c1)nc(C)n2-c1cccc(C)c1,0,0
Cc1ccc(C(=O)N2CCC(CCNS(=O)(=O)c3ccc(F)c(Cl)c3)CC2)cc1,62,0
CC(C)CCNC(=O)CCC(=O)N1CC2CCCN2c2ccccc21 (centres undefined),0,0
CCCCCCN1C[C@H](n2cc(COC(=O)c3ccccc3)nn2)[C@@H](O)C[C@@H]1c1ccc(Cl)cc1,0,0
COc1ccc(NC(=O)c2cc3cn(C4CC4)cc3s2)c(C)c1,51.7,0
Cn1c(=O)n(Cc2ccccc2Cl)c2ccccc21,0,0
Cn1c(N2CCC(C(=O)NC3CCCCC3)CC2)cc(=O)n(C)c1=O,0,0
O=C(COc1ccc(Cl)cc1Cl)Nc1nnc(Cc2ccc3c(c2)OCO3)o1,92,0
CCc1cc(C2CCCN2C(=O)c2cc(-c3ccccc3)on2)on1 (centres undefined),0,0
O=C1Nc2ccccc2/C1=C/c1ccc(Cl)cc1Cl,0,0
COc1ccc(/C=C2\SC(=O)N(CN3CCOCC3)C2=O)c(OC)c1,0,0
CCNC(=O)N1CC(C(=O)NCC2CC2)CCC1c1ccc(F)c(C)c1 (centres undefined),0,0
O=C1CC(c2ccco2)CC2=C1C(c1ccccc1)C1=C(N2)c2ccccc2C1=O (centres undefined),0,0
Cc1ccc(F)cc1S(=O)(=O)N1CCCC(C)(C(=O)NCc2ccc(F)cc2)C1 (centres undefined),0,0

# Screening data deposited in PubChem by University of Kansas High Throughput Screening Laboratory.
